Measurements taken from PubChem BioAssay.
Inconclusive results are not listed. Active and inactive are the calls of the source.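 How the source made its calls, unless noted: active means viability at or under a set limit in both replicates, limit being median viability minus 3 SD (cut at about 48% in these data, passing the limit was not always enough); inconclusive means at or under the limit in just one replicate; inactive means at or above the limit in both replicates.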

Assays:
[1] = Her2 expression decrease, cell viability multiplex – SKBR3 breast tumor cells, AlphaScreen, ATP viability, primary screen (AID 461;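 active means Her2 level under about 52% in both replicate screens, with viability over 70% of control, limit read from the data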;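 on Her2 level: lower value means less Her2 protein in the cells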;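 on viability: percent of carrier control wells set as 100% viability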); details: SKBR3 Her2 protein level, 18-24 h, measured here: SKBR3 viability, ATP luminescence, at 10 µM
[2] = biological target: Receptor tyrosine-protein kinase erbB-2 (Homo sapiens) (UniProt P04626); test: as above; details: 18-24 h, at 10 µM, stronger effect = lower value
Sequence of Receptor tyrosine-protein kinase erbB-2 (Homo sapiens) (P04626 whole entry, looked up): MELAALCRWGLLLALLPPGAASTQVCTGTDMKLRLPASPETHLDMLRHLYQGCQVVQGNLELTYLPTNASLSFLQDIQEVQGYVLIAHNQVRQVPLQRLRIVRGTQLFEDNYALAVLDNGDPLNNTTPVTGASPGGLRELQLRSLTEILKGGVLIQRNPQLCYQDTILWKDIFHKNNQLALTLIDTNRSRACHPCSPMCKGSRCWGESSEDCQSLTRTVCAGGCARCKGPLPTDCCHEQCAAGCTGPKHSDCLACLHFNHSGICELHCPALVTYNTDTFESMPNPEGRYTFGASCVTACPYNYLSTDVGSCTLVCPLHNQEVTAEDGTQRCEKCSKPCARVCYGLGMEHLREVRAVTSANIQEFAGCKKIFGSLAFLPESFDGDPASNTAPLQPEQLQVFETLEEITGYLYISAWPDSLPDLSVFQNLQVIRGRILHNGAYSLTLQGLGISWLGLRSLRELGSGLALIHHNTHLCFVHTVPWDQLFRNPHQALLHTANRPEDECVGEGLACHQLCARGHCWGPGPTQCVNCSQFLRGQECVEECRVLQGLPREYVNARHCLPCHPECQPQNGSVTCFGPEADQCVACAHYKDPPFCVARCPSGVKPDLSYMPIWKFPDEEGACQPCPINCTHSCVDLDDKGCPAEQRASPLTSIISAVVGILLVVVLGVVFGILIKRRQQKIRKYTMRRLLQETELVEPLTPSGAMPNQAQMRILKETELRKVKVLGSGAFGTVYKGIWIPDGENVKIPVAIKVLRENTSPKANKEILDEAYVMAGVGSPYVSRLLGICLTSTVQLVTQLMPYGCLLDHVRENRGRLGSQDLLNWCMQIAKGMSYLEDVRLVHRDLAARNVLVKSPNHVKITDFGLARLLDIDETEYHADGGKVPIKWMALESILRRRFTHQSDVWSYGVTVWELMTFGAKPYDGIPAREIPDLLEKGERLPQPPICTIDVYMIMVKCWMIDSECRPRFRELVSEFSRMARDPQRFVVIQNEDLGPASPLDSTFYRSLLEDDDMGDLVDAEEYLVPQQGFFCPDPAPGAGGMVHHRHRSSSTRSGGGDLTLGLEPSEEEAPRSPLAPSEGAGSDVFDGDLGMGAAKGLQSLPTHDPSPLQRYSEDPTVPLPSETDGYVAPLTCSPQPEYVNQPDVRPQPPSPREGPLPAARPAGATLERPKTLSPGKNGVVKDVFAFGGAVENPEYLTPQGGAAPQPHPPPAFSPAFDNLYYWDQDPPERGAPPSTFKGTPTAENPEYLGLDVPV

[3] = reduced viability of SK-BR-3 breast cancer cells – cell-based, 24 h, human, pilot screen (AID 572;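 active means viability at or below 10% of carrier control in both of two separate runs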;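 further: compound exposure lasted between 18 and 24 h rather than exactly 24 h; 100% = carrier-treated control wells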); details: SK-BR-3 viability, CellTiter-Glo luminescence, at 10 µM, stronger effect = lower value
[4] = HUVEC growth inhibition – cell-based, human, primary screen (AID 575;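 active means viability at or below 30% in both replicate assays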;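 further: 100% = median of untreated cell wells with 0.1% DMSO on each plate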); details: HUVEC proliferation, CellTiter-Glo luminescence, 72 h; at 10 µM; stronger effect = lower value
[5] = H69AR cell proliferation blockers – human, duplicate replicates, primary screen (AID 580); details: H69AR lung tumor cells viability, ATP luminescence, 72 h; at 10 µM; stronger effect = lower value;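 further: 100% = mean luminescence of untreated wells and 0% = no signal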
[6] = MRP1 drug-resistance reversers in H69AR cells – cell-based, doxorubicin co-treatment, pilot screen (AID 601;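 active means viability loss from added drug above about 55%, and viability with drug at most 40%, in both replicates, limit read from the data, passing the limit was not always enough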); details: CellTiter-Glo, 72 h, at 10 µM; for differential viability (reversal): stronger effect = higher value
[7] = yeast transport mutant growth inhibition pilot in 384-well plates, post-Golgi transport modulator project (AID 636; in the data active means inhibition above about 31%); details: absorbance 615 nm, about 18 h, stronger effect = higher value
[8] = growth suppression of yeast trafficking mutant, preliminary HTS, modulators of trafficking downstream of Golgi apparatus project, 1536-format plate, OD 615 nm (AID 637; in the data active means inhibition above about 30%); details: yeast transport mutant growth, absorbance 615 nm, 18 h; stronger effect = higher value
[9] = S. cerevisiae growth inhibition in permissive medium (OD615), pilot counter-assay for S. cerevisiae lifespan shortening project, permissive growth control (AID 705;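 active means growth inhibition above 25% in both replicates, a cutoff set 3 SD above the mean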); details: OD615, 24 h, at 10 µM, stronger effect = higher value
[10] = S. cerevisiae growth inhibition in restrictive medium, OD615, pilot screen, restrictive growth control, yeast lifespan reduction project (AID 706;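 active means growth inhibition above a set limit, 3 SD over mean compound inhibition, in both replicates, cut at about 43% in these data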;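 further: modified DeaD lifespan yeast strain shifted to restrictive glucose medium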); details: OD615, 48 h, at 10 µM, stronger effect = higher value
[11] = doxorubicin toxicity protection in MRP-1 cells – H69AR cells, CellTiter-Glo, duplicate, MRP-1 activator project, pilot screen (AID 807;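 active means viability increase at or above a cutoff of the median across tested compounds plus 3 SD, cut at about 8.5% in these data, passing the limit was not always enough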;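 further: compound pretreatment 18-22 h then 72 h combined with doxorubicin; 0% = doxorubicin alone and 100% = vehicle without doxorubicin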); details: H69AR viability with doxorubicin, CellTiter-Glo luminescence; at 10 µM; stronger effect = higher value
[12] = viability of HCT116 without oncogenic beta-catenin – human colon tumor cells, pilot screen (AID 823;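 active means cell viability at or below a set limit in both duplicate runs, the limit being the all-compound median minus 4 SD, cut at about 23% in these data, passing the limit was not always enough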;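 further: 0% = wells killed by 20 µM Hyamine and 100% = untreated DMSO cell wells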); details: HCT116 beta-catenin knockout viability, CellTiter-Glo, 60 h; at 10 µM; stronger effect = lower value
[13] = viability of PTEN-null HCT116 cells – cell-based, HCT116 clonal line, CellTiter-Glo, pilot screen (AID 824;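 active means viability at or below 27.92% in each of two runs, the all-compound median minus 4 SD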;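 further: 0% = 20 µM Hyamine control and 100% = vehicle cell control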); details: HCT116 PTEN-deleted viability, 60 h, at 10 µM, stronger effect = lower value
[14] = RAM pathway blockade in budding yeast – dse1pr::URA3 reporter, 5-FOA selection, pilot screen (AID 869;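 active means inhibition over a set limit, the all-compound mean plus 3 SD, in both replicate runs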;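 further: 0% = DMSO wells with no growth and 100% = 10 µM 1-NA-PP1 with full growth; RAM network block rescues cells from 5-FOA so hits raise OD615 growth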); details: S. cerevisiae dse1pr::URA3 5-FOA growth, OD615, 2 d; at 10 µM; stronger effect = higher value; strain carries analog-sensitive mutant Cbk1 kinase
[15] = RAM signaling pathway blockade in yeast – S. cerevisiae, Pdr1DBD-CYC8 efflux-inhibited sensitized strain, primary screen (AID 1298;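 active means RAM network inhibition above 8.4% in each of two replicates, 3 SD over the compound average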;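 further: 0% = DMSO untreated cells without growth and 100% = 10 µM 1-NA-PP1 full growth; higher means more yeast growth rescued from 5-FOA killing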); details: S. cerevisiae cbk1-as DSE1-URA3 strain, 5-FOA growth OD615, 2 d; at 50 µM; stronger effect = higher value
[16] = H69AR cells + 2 uM doxorubicin, measured here: viability with 2 uM doxorubicin, stronger effect = lower value
[17] = H69AR cells, compound alone cytotoxicity

| Compound | viability [1] [%] | Her2 level [2] | viability [3] | viability [4] | viability [5] | differential viability (reversal) ([6]; H69AR cells + 2 uM doxorubicin) | viability [6, 16] [%] | viability [6, 17] [%] | inhibition [7] | inhibition [8] | growth inhibition [9] | growth inhibition [10] | viability increase [11] | viability [12] | viability [13] | inhibition [14] | RAM network inhibition [15] |
| --- | --- | --- | --- | --- | --- | --- | --- | --- | --- | --- | --- | --- | --- | --- | --- | --- | --- |
| O=C(CCN1C(=O)c2ccccc2C1=O)NCCN1CCOCC1 | 105 | 119% (inactive) | 105% (inactive) | 86.3% (inactive) | 95.3% (inactive) | -5.16% (inactive) | 101 | 95.3 | 1.95% (inactive) | -9.5% (inactive) | -11.9% (inactive) | -6.59% (inactive) | 0.61% (inactive) | 93.8% (inactive) | 104% (inactive) | 0.42% (inactive) | 2.35% (inactive) |
| CC1CCN(S(=O)(=O)c2cccc(C(=O)Nc3ccccn3)c2)CC1 | 86 | 104% (inactive) | 86% (inactive) | 86.7% (inactive) | 94.3% (inactive) | -2.55% (inactive) | 96.8 | 94.3 | 4.1% (inactive) | 1.83% (inactive) | 8.12% (inactive) | 3.79% (inactive) | -1.96% (inactive) | 93.9% (inactive) | 97.7% (inactive) | -0.08% (inactive) | 4.54% (inactive) |
| Cn1cccc1Cc1nnc(SCC(=O)NCc2ccc(F)cc2)n1-c1ccc(F)cc1 | 94.5 | 108% (inactive) | 94.5% (inactive) | 80.9% (inactive) | 89% (inactive) | -4% (inactive) | 93 | 89 | -1.07% (inactive) | 13.3% (inactive) | -3.33% (inactive) | 8.56% (inactive) | -0.43% (inactive) | 97.6% (inactive) | 93.4% (inactive) | 2.13% (inactive) | 6.3% (inactive) |
| O=C(C(Cc1ccccc1)n1cccc1)N1CCCCCC1 (stereo not drawn) | 99 | 102% (inactive) | 99% (inactive) | 87.6% (inactive) | 95.6% (inactive) | 11.2% (inactive) | 84.4 | 95.6 | -0.13% (inactive) | -6.89% (inactive) | -11.2% (inactive) | -7.42% (inactive) | -2.42% (inactive) | 95.3% (inactive) | 88% (inactive) | 1.68% (inactive) | 2.67% (inactive) |
| CCN(CC)c1ccc(NC(=O)CN2C(=O)CC(C)(C)S(=O)(=O)c3ccccc32)c(C)c1 | 102 | 111% (inactive) | 102% (inactive) | 102% (inactive) | 84.8% (inactive) | -7.56% (inactive) | 92.4 | 84.8 | -4.8% (inactive) | 0.83% (inactive) | -6.69% (inactive) | -16.1% (inactive) | -4.31% (inactive) | 63.6% (inactive) | 78.1% (inactive) | 1.72% (inactive) | 3.26% (inactive) |
| c1ccc(C2(Cn3ccc4ccccc43)OCCO2)cc1 | 89 | 104% (inactive) | 89% (inactive) | 93.7% (inactive) | 94.9% (inactive) | 7.87% (inactive) | 87.1 | 94.9 | -0.78% (inactive) | 3.44% (inactive) | -4.05% (inactive) | -10.5% (inactive) | -3.2% (inactive) | 81.6% (inactive) | 81.8% (inactive) | 1.63% (inactive) | 6.65% (inactive) |
| CCOC(=O)N1CCC(Nc2ncnc3c2cnn3-c2ccc(C)cc2C)CC1 | 86 | 78.5% (inactive) | 86% (inactive) | 83.4% (inactive) | 72.7% (inactive) | 42.5% (inactive) | 30.2 | 72.7 | -4% (inactive) | 1.5% (inactive) | 5.81% (inactive) | -2.8% (inactive) | -6.54% (inactive) | 70.2% (inactive) | 67.4% (inactive) | 0.78% (inactive) | 1.71% (inactive) |
| COc1ccc(S(=O)(=O)N2CCN(c3ccc(C)cc3C)CC2)cc1OC | 94.5 | 93.5% (inactive) | 94.5% (inactive) | 73.8% (inactive) | 97.2% (inactive) | -0.96% (inactive) | 98.2 | 97.2 | -5.87% (inactive) | 2.5% (inactive) | 0.1% (inactive) | 4.36% (inactive) | -0.07% (inactive) | 50.6% (inactive) | 72.2% (inactive) | 2.41% (inactive) | 1.74% (inactive) |
| CCOc1ccc(NC(=O)CN(c2cc(C)cc(C)c2)S(=O)(=O)c2c(C)noc2C)cc1 | 94 | 90.5% (inactive) | 94% (inactive) | 85.2% (inactive) | 74.7% (inactive) | 0.455% (inactive) | 74.2 | 74.7 | 1.67% (inactive) | -1.83% (inactive) | -19.5% (inactive) | -16.8% (inactive) | -3.54% (inactive) | 102% (inactive) | 97.2% (inactive) | 2.2% (inactive) | 8.99% (inactive) |
